Assay outcomes: PubChem BioAssay, several laboratories
GLD-1 TGE inh – GLD-1-TGE RNA interaction inhibition (C. elegans). Q17339. purified GLD-1 + fluorescein TGE RNA, fluorescence polarization. inhibition, % at 5.96 µM. actives 0.44% (n = 320,000);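 active means percent inhibition above a per-plate cutoff, the plate mean of test compounds plus 3 SD, cut at about 30% in these data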
Target sequence (Q17339 whole entry, looked up): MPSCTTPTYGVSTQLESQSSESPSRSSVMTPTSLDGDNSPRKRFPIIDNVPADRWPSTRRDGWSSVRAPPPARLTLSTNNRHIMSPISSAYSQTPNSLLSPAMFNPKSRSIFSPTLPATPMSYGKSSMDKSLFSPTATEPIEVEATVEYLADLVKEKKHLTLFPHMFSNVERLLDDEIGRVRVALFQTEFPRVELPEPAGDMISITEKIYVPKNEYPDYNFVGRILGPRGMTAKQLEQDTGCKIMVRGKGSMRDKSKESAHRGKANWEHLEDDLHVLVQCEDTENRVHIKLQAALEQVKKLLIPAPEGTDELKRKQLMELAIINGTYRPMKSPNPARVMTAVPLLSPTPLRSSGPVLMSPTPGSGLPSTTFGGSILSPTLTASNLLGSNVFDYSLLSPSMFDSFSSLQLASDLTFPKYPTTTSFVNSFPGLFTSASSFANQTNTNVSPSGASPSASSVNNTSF
BCLXL inh – inhibitors of human Bcl-xL; inhibition, % at 10.9 µM; actives 0.7% (n = 320,000); GST-Bcl-xL / FITC-Bim BH3 peptide fluorescence polarization; Q07817; AID 2129;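 active means inhibition above the mean of all tested compounds plus 3 SD, cutoff set per campaign, cut at about 30% in these data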;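 further: inhibitors lower millipolarization by displacing the labeled peptide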
Target sequence (Q07817 whole entry, looked up): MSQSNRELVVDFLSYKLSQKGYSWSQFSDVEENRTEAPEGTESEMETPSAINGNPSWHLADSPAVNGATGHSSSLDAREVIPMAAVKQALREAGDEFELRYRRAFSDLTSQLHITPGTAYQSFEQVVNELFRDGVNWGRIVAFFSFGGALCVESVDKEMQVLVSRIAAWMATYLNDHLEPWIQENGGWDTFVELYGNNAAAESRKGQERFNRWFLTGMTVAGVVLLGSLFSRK
CR mimetic SO – lowers age-related superoxide in aged yeast cells; S. cerevisiae aged cells, superoxide DHE fluorescence; hits give low values; superoxide response (% of plate mean), % at 10 µM; actives 0.18% (n = 330,000);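 active means superoxide response under a set limit, about three screen SD below normal, cut at about 65% in these data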;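 further: yeast aged for seven days with compound at 30 °C before DHE staining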
MCL1 BIM primary – inhibitors of human MCL1 binding to BIM-BH3 peptide; GST-MCL1 / FITC-Bim-BH3 fluorescence polarization; actives 0.68% (n = 320,000); Q07820; AID 2057; inhibition, % at 10.9 µM;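 active means inhibition above the mean inhibition of all tested compounds plus 3 SD, set per campaign, cut at about 40% in these data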;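 further: higher means more loss of mP so more displacement of Bim peptide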
LANA-H2B inh – blocks KSHV LANA binding to histone H2A/H2B; cell-free LANA-H2A/H2B peptide, fluorescence polarization; inhibition, % (concentration not given with the values); actives 0.6% (n = 320,000); in the data active means inhibition mostly above about 10%, no sharp cut-off; inactive means mostly below about 6.7%
MEX-5 binding – C. elegans MEX-5 TCR-2 RNA binding activity | activity score (negative = inhibition of binding), % at 10 µM | Q9XUB2 | MEX-5/FITC-TCR2 RNA binding, fluorescence polarization; hits give low values | AID 1832 | actives 0.38% (n = 300,000);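 active means inhibition past about -25% in most replicates, and total fluorescence under double the plate's negative control median, limit read from the data; inconclusive means replicates evenly split on the limit, or fluorescence at least double controls; inactive means too little inhibition in most replicates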
Each line names hits and unclear results; the compound was inactive in the other large screens. An excerpt weighted towards active compounds, which were near 1.9% of everything screened.

NC(=O)[C@@H]1[C@@H]2C(=O)N(c3ccc(F)cc3)C(=O)[C@@H]2[C@H]2C=Cc3ccccc3N21	BCLXL inh 34
CCN(Cc1ccccc1)C(=O)COC(=O)c1cc(S(=O)(=O)Nc2ccccc2OC)ccc1O	none (no result: BCLXL inh, MCL1 BIM primary, MEX-5 binding)
O=C1CCC(C(=O)N2CCCO2)CN1Cc1cccc(C(F)(F)F)c1 (stereo unspecified)	none (no result: GLD-1 TGE inh, BCLXL inh, CR mimetic SO, MCL1 BIM primary, LANA-H2B inh)
C(=N\NC(=Nc1ccccc1)c1ccccn1)/c1ccccn1	MEX-5 binding -54.0
COc1ccc(C(C(=O)NC2CCCC2)N(C(=O)c2ccoc2C)c2cc(C)cc(C)c2)cc1 (stereo unspecified)	BCLXL inh 51.7
CC(=O)c1ccc(OCCCC(=O)Nc2nnc(C3CC3)s2)cc1	none (no result: BCLXL inh, MCL1 BIM primary, MEX-5 binding)
CN1/C(=C/C=C(/C#N)C(N)=O)C(C)(C)c2ccccc21	none
CC(=O)Nc1ccc(-c2cn3ccsc3n2)cc1	LANA-H2B inh 15
CC(C(=O)O/N=C(\N)c1cccnc1)c1ccc([N+](=O)[O-])cc1 (stereo unspecified)	none
CCOc1ccc(-c2nn(-c3ccccc3)cc2/C=C2\SC(=S)N(C3CCS(=O)(=O)C3)C2=O)cc1 (stereo unspecified)	MEX-5 binding -31
COc1ccc(-n2ncc3c2CC(C)(C)CC3NC(=O)CSc2ccccn2)cc1 (stereo unspecified)	none
CN1CCC[C@@H]1CCNC(=O)c1cccc2c1C(=O)c1ccc(N3CCCC3)cc1S2(=O)=O	none (no result: BCLXL inh, MCL1 BIM primary, MEX-5 binding)
O=C(c1ccco1)[C@@H]1[C@@H]2C(=O)N(c3ccc(F)cc3)C(=O)[C@@H]2[C@H]2C=Cc3ccccc3N21	BCLXL inh 33 (no result: MEX-5 binding)
CC(C)CC(=O)c1c[nH]c(C(=O)N2CCN(Cc3ccccc3)CC2)c1	LANA-H2B inh active
CCOC(=O)c1c(NC(=O)CC2Nc3ccccc3NC2=O)sc(C)c1C (stereo unspecified)	MEX-5 binding -35
O=C(Cn1ccc2ccccc2c1=O)NCC1COc2ccccc2O1 (stereo unspecified)	none
CCCCNC(=O)CC1Nc2ccccc2NC1=O (stereo unspecified)	BCLXL inh 32
Nc1ccc2c(c1)-c1ccccc1S(=O)(=O)N2	MEX-5 binding -41
O=C(N/N=C/c1cc(Cl)cc([N+](=O)[O-])c1O)c1ccccc1NS(=O)(=O)c1cccs1	MEX-5 binding -47
CCN(CCO)c1nc(NCc2ccccc2)c2cnn(C)c2n1	none
O=C(NCc1ccc(OC(F)(F)F)cc1)c1cccc2c1C(=O)c1ccc(N3CCCC3)cc1S2(=O)=O	none (no result: BCLXL inh, MCL1 BIM primary, MEX-5 binding)
CN1C[C@H](C(=O)N[C@]2(C)O[C@@]3(O)[C@@H]4CCCN4C(=O)[C@H](Cc4ccccc4)N3C2=O)CC2c3cccc4[nH]cc(c34)C[C@H]21 (stereo partly specified)	none (no result: MEX-5 binding)
COc1ccccc1/C=C/C=C1\Oc2c(ccc(O)c2CN(C)C)C1=O	BCLXL inh 53, MCL1 BIM primary 42, MEX-5 binding inconclusive
CCN(C[C@H]1N[C@@](CC)(C(=O)OC)[C@H]2C(=O)N(Cc3ccccc3)C(=O)[C@@H]12)C(=O)Nc1ccc(C(F)(F)F)cc1	LANA-H2B inh active (no result: BCLXL inh, MCL1 BIM primary, MEX-5 binding)
CCOC(=O)C1=CN(Cc2ccco2)S(=O)(=O)NC1CC (stereo unspecified)	none (no result: GLD-1 TGE inh, BCLXL inh, MCL1 BIM primary, LANA-H2B inh, MEX-5 binding)
Cc1ccccc1/C=C/C1=NCCN1	none (no result: MEX-5 binding)
CN(CC(=O)Nc1cccc(S(=O)(=O)N2CCCC2)c1)Cc1ccccc1	none (no result: BCLXL inh, MCL1 BIM primary, MEX-5 binding)
C=CCC[C@@H](Cc1ccc(F)cc1)C(=O)OCCNC(=O)[C@H](CC=C)CC(=O)NCCO	none (no result: BCLXL inh, MCL1 BIM primary, LANA-H2B inh, MEX-5 binding)
CCC(=O)NC(c1cc(Cl)c2ccccc2c1O)C1CC1 (stereo unspecified)	BCLXL inh 150.8 (no result: MEX-5 binding)
Cc1onc(-c2ccccc2Cl)c1C(N)=O	none
O=C(Nc1ccc(S(=O)(=O)Nc2nccs2)cc1)c1ccc(N2C(=O)c3ccccc3C2=O)cc1	MEX-5 binding -29
C=CCn1c(O)c(CN2CCOCC2)c(C)c(C#N)c1=O	BCLXL inh 39
COc1ccccc1NC(=O)C(C)OC(=O)C1COc2ccccc2O1 (stereo unspecified)	LANA-H2B inh 20.6 (no result: MEX-5 binding)
CNc1nnc(SCC(=O)N2c3ccccc3NC(=O)CC2C)s1 (stereo unspecified)	LANA-H2B inh active (no result: MEX-5 binding)
Cc1ccc(NC(=O)CN(C)C(=O)c2ccc(NS(=O)(=O)c3ccc4[nH]c(=O)[nH]c4c3)cc2)cc1	LANA-H2B inh 29 (no result: MEX-5 binding)
O=C(c1cccc(S(=O)(=O)N2CCCc3ccccc32)c1)N1CCN(c2ccccc2)CC1	none (no result: BCLXL inh, MCL1 BIM primary, MEX-5 binding)
O=C1CCCN1S(=O)(=O)c1ccc(F)cc1	none
C#Cc1ccc(CN2CCC(Oc3ccc(C(=O)NCc4ccccn4)cc3)CC2)cc1	none
O=C(NNC(=O)c1ccccc1[N+](=O)[O-])c1ccc(NS(=O)(=O)c2cccs2)cc1	none
CCCCn1c(-c2cccc3ccccc23)nc2cc3[nH]c(=O)c(C(C)C)nc3cc21	none
Cc1cccc(C)c1NC(=O)CN(C)CC(=O)N1CC(=O)Nc2ccccc21	none (no result: BCLXL inh, MCL1 BIM primary, MEX-5 binding)
Cc1cc(C)n2nc(SCC(=O)N3CC(C)CC(C)C3)nc2n1 (stereo unspecified)	none (no result: BCLXL inh, MCL1 BIM primary, MEX-5 binding)
COc1ccccc1N(Cc1ccccc1)S(=O)(=O)c1cccc(C(=O)Nc2cccc(C)n2)c1	none
CCN1CCN(S(=O)(=O)c2ccc(S(=O)(=O)NC3CC3)cc2)CC1	none
CCOc1cc(C2C(C#N)=C(N)OC(C)=C2C(C)=O)c(Br)c(Br)c1OC(C)C (stereo unspecified)	none
CC(C)CCNC(=O)C1CCC(=O)N1CCc1ccccc1 (stereo unspecified)	none
O=P(O)(O)CP(=O)(O)O	LANA-H2B inh 81
COc1ccc(C(=O)Nc2nnc(Cc3cccs3)s2)cc1OC	none
Cc1cc(N2CC(C)OC(C)C2)nc(C(C)C)n1 (stereo unspecified)	LANA-H2B inh active
CC(=O)Nc1cccc(NC(=O)C(=O)NCC(c2ccco2)N2CCc3ccccc3C2)c1 (stereo unspecified)	none
COc1ccc(/C=C2\C(=O)NCC(=O)N2Cc2ccccc2)cc1	none
CCOc1ccccc1Nc1nnc(SCC(=O)NC(=O)c2cccn2C)s1	LANA-H2B inh 16
Cc1nc(N2CCN(Cc3ccccc3)CC2)c(C#N)c2c1COC(C)(C)C2	MEX-5 binding -34
O=S(=O)(O)c1cccc2cccc(Nc3ccccc3)c12	none
CN=C1S/C(=C\c2cn(CC(=O)OC)c3ccccc23)C(=O)N1C	MEX-5 binding -28
CCCN1C(=O)c2cccc3c(N4CCCCC4)ccc(c23)C1=O	GLD-1 TGE inh 35, BCLXL inh 43, MEX-5 binding -135
COc1ccc(NC(=O)CSc2nc3c(c(-c4cccs4)c2C#N)CN(C)CC3)cc1OC	BCLXL inh 42
CC(c1nccs1)N(C)c1nc2nonc2nc1NC1CC1 (stereo unspecified)	BCLXL inh 32.6
COc1ccc(NC(=O)c2nc3nccc(C)n3n2)cn1	BCLXL inh 34
O=C(OCC(=O)N1CCc2ccccc2C1)c1ccc(O)cc1	none (no result: BCLXL inh, MCL1 BIM primary, MEX-5 binding)
